“And” between values parts separate entries of the source, which are not always exact repeats. Identical values can stand only once. Records with an inconclusive call do not appear. The source made the active and inactive calls. Calls follow the shape of the full dose curve.
assay: p53 small molecule agonists, cell-based qHTS assay: qHTS cell viability counter screen (AID 1963581); conditions: p53RE-bla HCT-116 viability, ATP luminescence, 16 h; series mostly up to 66 µM; activity change, negative = cytotoxicity: at the top concentration; also: nearly all actives have a fitted effect of over 45% in size
Description: National Center for Advancing Translational Sciences [NCATS]
Division of Preclinical Innovation [DPI]
U.S. Environmental Protection Agency [EPA]
National Institutes of Environmental Health Sciences [NIEHS]
National Toxicology Program [NTP]
U.S. Food and Drug Administration [FDA]
p53, a tumor suppressor protein, is activated following cellular insult, including DNA damage and other cellular stresses. The activation of p53 regulates cell fate by inducing DNA repair, cell cycle arrest, apoptosis, or cellular senescence. The activation of p53, therefore, is a good indicator of DNA damage and other cellular stresses. The CellSensor p53RE-bla HCT-116 cell line (Invitrogen) contains a stably integrated beta-lactamase reporter gene under control of the p53 response elements. The activation of the reporter gene under culture conditions can be detected by fluorescence intensity. This cell line was used to screen the Tox21 compound library in a 1536-well plate format and to identify agonists that activate the p53 signaling pathway. The cytotoxicity of the Tox21 compound library against the p53 RE-bla HCT-116 cell line was tested in parallel by measuring the intra cellular ATP content in the same wells.
Tox21 Assay Protocol Summary:
The p53RE-bla cells were dispensed at 4,000 cells/5 ul/well in 1536-well black wall/clear bottom plates using a Multidrop dispenser. After the assay plates were incubated at a 37 C/5% CO2 incubator for 5 hours, 23 nL of compounds dissolved in DMSO, positive controls or DMSO only was transferred to the assay plate by a pin tool. The plates were incubated at 37 C for 16 hours. After 1 uL of LiveBLAzerTM B/G FRET substrate was added using a Flying Reagent Dispenser, the plates were incubated at room temperature for 2 hours, and fluorescence intensity was measured by an Envision plate reader. For cell viability readout that measures cytotoxicity, 4 ul/well of CellTiter-Glo reagent was added into the assay plates using a Flying Reagent Dispenser. After 30 min incubation at room temperature, the luminescence intensity in the plates was measured using a ViewLux plate reader.
% is scaled to controls: 0 for no effect and ±100 for the full control effect; potency is read from the fitted curve at half-maximal effect.

Row | SMILES | activity change, negative = cytotoxicity | Potency
1 | C[C@@H](O)[C@H]1C(=O)N2C(C(=O)O)=C([C@H]3CCCO3)S[C@H]12 | -0.952% [at 30.3 µM] (inactive) | 
2 | CC(C)CC(=O)OCc1ccccc1 | 17.7% (inactive) | 
3 | CC(C)(C)OC(=O)c1cccc(N)c1 | 7.46% (inactive) | 
4 | FC(F)(F)c1cccc(Cl)c1 | -3.39% (inactive) | 
5 | O=S(=O)(O)CC(O)CCl (stereo not given) | 0.912% (inactive) | 
6 | O=c1[nH]c(=O)c2cn[nH]c2[nH]1 | -7.98% (inactive) | 
7 | Oc1ccc2c(c1)OC[C@@H](N1CCC(O)(c3ccc(F)cc3)CC1)[C@H]2O | 16.2% [at 30.3 µM] (inactive) | 
8 | OCCNCCO |  | inactive
9 | CC(C)(c1cc(Br)c(O)c(Br)c1)c1cc(Br)c(O)c(Br)c1 |  | 36.2 µM (active) and 40.7 µM (active)
10 | COCCOCCOCCOCCOC | -13.5% (inactive) | 
11 | O=C1NCCN1CCO | -22.4% (inactive) | 
12 | CCCCC(CC)CCC(CC(C)C)OS(=O)(=O)O (stereo not given) | -3.34% (inactive) | 
13 | CCC(=O)CC | 2.88% (inactive) | 
14 | O=[Si]=O | -14.9% (inactive) | 
15 | C[n+]1ccn(CCO)c1 |  | inactive
16 | CCCCCCC(C)(C)C(=O)O | 9.9% (inactive) | 
17 | c1ccc2cnccc2c1 | 1.45% (inactive) | 
18 | O=Nc1ccc(NO)cc1 | 19% (inactive) | 
19 | CC[C@@H]1C[C@H](N(Cc2cc(C(F)(F)F)cc(C(F)(F)F)c2)C(C)=O)c2cc(C(F)(F)F)ccc2N1C(=O)OC(C)C | 2.66% (inactive) | 
20 | Nc1ccc([N+](=O)[O-])c(C(F)(F)F)c1 | 5.73% [at 30.3 µM] (inactive) | 

Row | SMILES | activity change, negative = cytotoxicity | Potency
21 | O=S(=O)(O)CO | -0.672% (inactive) | 
22 | C=C1C[C@H]2[C@@H]3C=C(C)C4=CC(=O)CC[C@]4(C)[C@H]3CC[C@]2(C)[C@@]1(OC(C)=O)C(C)=O | -12.4% [at 30.3 µM] (inactive) | 
23 | O=C(O)CCc1ccccc1 | 4.4% (inactive) | 
24 | CCN1CCC[C@H]1CNC(=O)c1c(O)c(Cl)cc(Cl)c1OC | 20.8% [at 30.3 µM] (inactive) | 
25 | CCCCCCCCC1CCC(=O)O1 (stereo not given) | -10.9% (inactive) | 
26 | CC(=O)NCCO | -1.43% (inactive) | 
27 | COC(=O)c1cc(Cl)ccc1NS(=O)(=O)C(F)(F)F | -6.92% [at 30.3 µM] (inactive) | 
28 | CC(C)S | 7.71% (inactive) | 
29 | CCOC(=O)C(C)C(C)=O (stereo not given) | 19.2% (inactive) | 
30 | CCCCN(CCO)CCO | -10.7% (inactive) | 
31 | CCOCCOCCOCC | 3.39% (inactive) | 
32 | NS(=O)(=O)c1ccccc1Cl | -0.323% (inactive) | 
33 | CC1CC(O)CC(C)(C)C1 (stereo not given) | -15.8% (inactive) | 
34 | C#CC(O)CCC (stereo not given) | 18.9% (inactive) | 
35 | Cc1ccc(C(=O)C(=O)O)cc1C | -1.35% [at 30.3 µM] (inactive) | 
36 | CCCCCCOCCOCCO | -0.641% (inactive) | 
37 | COC(=O)c1ccc(C)cc1C1=NC(C)(C(C)C)C(=O)N1 (stereo not given) | -6.6% (inactive) | 
38 | CCC(C(=O)NC(N)=O)c1ccccc1 (stereo not given) | -4.12% (inactive) | 
39 | CCCCCCCCCCCCCCC(=O)O | 9.2% (inactive) | 
40 | COCc1ccc(COC)cc1 | 6.12% (inactive) | 

Reference: PubChem BioAssay (Tox21)
